Measurements: PubChem BioAssay AID1942 (Johns Hopkins Ion Channel Center, 2009)
Among all 2,400 compounds or so, about 580 (24%) were called active. These entries were drawn from the full list. A number with no mark means an inactive call.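 Rule for the calls: active = activity change at or above the mean plus 3 SD of buffer wells without dofetilide, per plate; inactive = the rest.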

Biological target: Potassium voltage-gated channel subfamily KQT member 2 (Rattus norvegicus) (UniProt O88943)
Test: rat KCNQ2 channel activation by compounds alone, confirmation, counter-screen for hERG block protector project, cell-based, CHO, FluxOR thallium flux (AID 1942);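 note: normalized value minus buffer-control mean plus three SD of buffer wells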
Settings: CHO-KCNQ2 cells, FluxOR thallium flux fluorescence; at 10 µM; stronger effect = higher value

Chain of Potassium voltage-gated channel subfamily KQT member 2 (Rattus norvegicus) (O88943 whole entry, looked up): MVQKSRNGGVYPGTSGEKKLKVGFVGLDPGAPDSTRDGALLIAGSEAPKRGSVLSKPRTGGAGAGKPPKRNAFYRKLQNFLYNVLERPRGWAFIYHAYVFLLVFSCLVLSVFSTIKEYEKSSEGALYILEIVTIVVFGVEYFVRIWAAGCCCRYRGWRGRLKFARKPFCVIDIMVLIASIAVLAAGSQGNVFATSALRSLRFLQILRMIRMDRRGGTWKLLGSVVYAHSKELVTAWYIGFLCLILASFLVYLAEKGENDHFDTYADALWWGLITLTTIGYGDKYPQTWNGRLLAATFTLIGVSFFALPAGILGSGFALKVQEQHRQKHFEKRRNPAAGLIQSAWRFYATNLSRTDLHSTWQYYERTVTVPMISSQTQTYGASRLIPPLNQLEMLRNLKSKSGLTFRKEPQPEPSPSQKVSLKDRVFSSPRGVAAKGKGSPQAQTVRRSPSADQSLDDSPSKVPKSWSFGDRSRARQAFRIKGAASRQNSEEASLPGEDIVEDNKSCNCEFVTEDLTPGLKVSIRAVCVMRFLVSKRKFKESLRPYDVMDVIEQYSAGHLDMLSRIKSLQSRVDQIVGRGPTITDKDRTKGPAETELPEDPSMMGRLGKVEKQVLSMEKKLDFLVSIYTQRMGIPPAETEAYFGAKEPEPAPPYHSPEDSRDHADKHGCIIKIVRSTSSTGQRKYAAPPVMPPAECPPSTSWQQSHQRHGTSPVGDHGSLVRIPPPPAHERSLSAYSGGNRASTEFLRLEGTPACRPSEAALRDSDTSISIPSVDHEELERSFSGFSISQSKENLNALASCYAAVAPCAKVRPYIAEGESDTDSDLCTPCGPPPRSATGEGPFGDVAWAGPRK

SMILES | activity change, less the hit threshold
O=C(Nc1nc(-c2ccccc2)c(-c2ccccc2)o1)c1ccc(F)cc1 | 9% (active)
Cc1ccc(NC(=O)C(=O)NNC(=O)c2cccs2)cc1 | 60.8% (active)
Cc1ccc(NC(=O)c2ccc3c(c2)OCO3)cc1Cl | -14.7%
CS(=O)(=O)Nc1cccc(-c2cn3ccccc3n2)c1 | -6.5%
CCOC(=O)c1ccc(Oc2cc(C)nc(SC)n2)cc1 | 11.9% (active)
COc1ccc(NC(=O)c2cn(-c3ccccc3)nc2-c2ccncc2)cc1 | -9.7%
O=C(O)/C=C/c1cn(-c2ccccc2)nc1-c1ccc(-c2ccc([N+](=O)[O-])cc2)o1 | -18%
CCCCc1c(O)nc(SCC(=O)N2CCOCC2)[nH]c1=O | -9.9%
CN(Cc1cccc(C(F)(F)F)c1)Cc1nc(-c2cnccn2)no1 | -21.7%
CCOC(=O)c1sc2ncnc(NCc3ccco3)c2c1C | 51.8% (active)
O=C1NC2(CCCCCC2)C(=O)N1Cc1ccccc1 | -17.6%
CCc1nccn1S(=O)(=O)c1ccc2ccc(C)cc2c1 | -8.3%
O=c1ccn(CCCBr)c(=O)[nH]1 | -13.2%
O=C(Cn1c(=O)c2cccn2c2ccccc21)NCCc1ccc(Cl)cc1 | -34.9%
O=C(O)CCCNC(=O)c1nn(Cc2ccccc2)c(=O)c2ccccc12 | -5.2%
O=C(N=Nc1c(O)[nH]c2ccc([N+](=O)[O-])cc12)c1cc(-c2ccccc2Cl)nc2ccccc12 | -10.8%
O=C(NC(=S)Nc1ccccc1N1CCCC1)c1ccc(-c2cccc([N+](=O)[O-])c2)o1 | -10.1%
CCC1SC2=NC(C)=C(C(=O)OC)C(c3ccc(C(=O)OC)cc3)N2C1=O (stereo not drawn) | -10.7%
COc1cccc(NC(=O)c2nn(-c3ccc(OC)cc3OC)c(=O)c3ccccc23)c1 | -13.8%
CCc1nnc(NC(=O)CSc2nc(-c3ccccc3)cc(-c3ccc(OC)cc3)c2C#N)s1 | -24.2%
COc1ccc(-n2c(O)c(/C=C3\C=Nc4ccccc43)c(=O)[nH]c2=O)cc1 | -40%
O=C(NNc1nc2c(F)cccc2s1)c1cc(=O)c2ccccc2o1 | -19.2%
CC(C)(C)c1cc(CCC(=O)NCc2ccncc2)cc(C(C)(C)C)c1O | -15.7%
O=C(NC(=S)N1CCN(Cc2ccc3c(c2)OCO3)CC1)c1cccc(Br)c1 | 46.4% (active)
COc1cccc(/C=C2/C(=O)NN(c3ccc(C)c(C)c3)C2=O)c1 | -18%

SMILES | activity change, less the hit threshold
CC1=NN(C(=O)c2ccccc2Br)C(O)(c2ccc(Cl)cc2)C1 (stereo not drawn) | -27.3%
CC(C)OC(=O)c1c2nc3ccccc3nc2n2c1[nH]c(=O)c1ccccc12 | 83.4% (active)
CCCn1c(=S)[nH]c2ccc(C(F)(F)F)cc21 | -3.6%
COc1ccc(OC)c(NC(=O)C(=S)NC2CCCCC2)c1 | -21.2%
Cc1sc2nc(C(C)C)nc(SCC(=O)NCc3ccco3)c2c1C | 10.5% (active)
COc1ccccc1C(=O)NNC(=O)C(=O)Nc1ccc(C)cc1 | 132% (active)
Cn1nnnc1SCC(=O)NC1CCCc2ccccc21 (stereo not drawn) | -30.8%
CS(=O)(=O)c1sc(C(=O)NC(=S)Nc2ccc(OC(F)(F)F)cc2)c2c1C=CCC2 | -11%
COc1cc(/C=N/NC(=O)NC2CCCCC2)ccc1O | -11.5%
O=C1c2cccc3cccc(c23)C(=O)C1(O)O | -5.4%
CC(C)(C)c1nc(SCC(=O)N2CCCC2)c2ccccc2n1 | -0.3%
CCCn1c(SCN2C(=O)c3ccccc3C2=O)nc2cc(Cl)ccc2c1=O | 21.1% (active)
CSc1nsc(SCC(=O)Nc2ccccc2C(=O)O)n1 | -13%
CCc1cccc(C)c1NC(=O)C1=C(C(=O)O)CCCC1 | -15.9%
Cc1oc(-c2cccs2)nc1CN1CCC(C(=O)N2CCCC2)CC1 | -17.4%
CCCCn1c(=S)[nH]c2ccccc2c1=O | 3.1% (active)
COc1cc(NS(=O)(=O)c2ccc(NC(=S)Nc3ccccc3)cc2)nc(OC)n1 | -20.8%
CCCCOC(=O)Nc1nnc(C(C)C)s1 | -15.9%
C[n+]1ccccc1COc1ccc(C(C)(C)C)cc1 | -21.7%
Cc1ccc(C(C(=O)NC(C)(C)C)N(Cc2cccnc2)C(=O)C(=O)NC2CCCCC2)o1 (stereo not drawn) | -14.6%
CC(C)C12CN3CC(C(C)C)(CN(C1)C31C(=O)Nc3ccccc31)C2=O (stereo not drawn) | -24.3%
Cn1c(O)c(N=Nc2nc(-c3ccccc3)cs2)c2ccccc21 | 67.2% (active)
O=C(O)c1ccc(CNC(=O)C23CC4CC(CC(C4)C2)C3)cc1 | -18.2%
COc1cc(C(=S)N2CCOCC2)ccc1OC(=O)c1ccc([N+](=O)[O-])cc1[N+](=O)[O-] | -27.5%
O=C(Nc1nnc(SCC(=O)N2CCCCC2)s1)C1CCCCC1 | -14.2%

SMILES | activity change, less the hit threshold
COCCCN1C(=O)C(=O)/C(=C(/O)c2ccc(S(=O)(=O)N3CCOCC3)cc2)C1c1ccc(F)cc1 (stereo not drawn) | -9.9%
O=C1NC(=S)S/C1=C\c1ccc2ccccc2c1 | 53.3% (active)
COc1ccc(CCNC(=O)c2cc3ccccc3oc2=O)cc1 | -29%
CCC1CCCCN1C(=S)NC(=O)c1ccc([N+](=O)[O-])cc1 (stereo not drawn) | 32.5% (active)
CC1CCCCC1n1c(=S)[nH]c2ccccc2c1=O (stereo not drawn) | 6.6% (active)
COc1ccc(N2C(=O)CCC(C(=O)O)C2c2ccc(F)cc2)cc1 (stereo not drawn) | -16.9%
COc1ccc(-n2nc(C)cc2Nc2ccccc2C(=O)O)cc1 | 21.8% (active)
O=c1c(-c2cccc3ccccc23)[n+]([O-])c2ccccc2n1O | 5.6% (active)
CCc1nnc(NC(=O)c2cccc(S(=O)(=O)N3CCN(c4ccccc4)CC3)c2)s1 | -21.2%
C=CCN(CC=C)C(=S)NC(=O)c1ccc(-c2ccccc2)cc1 | 21% (active)
CCN(Cc1ccccc1)C(=S)NC(=O)c1ccccc1Br | 66.7% (active)
COc1ccc(N2CC(C(=O)OCC(=O)Nc3ccccc3C)CC2=O)cc1 (stereo not drawn) | -5.6%
O=C(Nc1ccc(Cl)c(-c2nc3ccccc3[nH]2)c1)c1cccnc1 | -40.7%
COc1cc(/C=C2/SC(=S)N(CC(=O)O)C2=O)ccc1OCC(=O)Nc1ccc(C)c(C)c1 | -18.3%
CCOc1cccc(/C=N/NC(=O)c2ccc3c(c2)OCCO3)c1O | -18.5%
CCCc1cc(C(=O)NNC(=S)Nc2cccc(C)c2)cs1 | -16.5%
CS(=O)(=O)N(CCc1ccccc1)CC(=O)N1CCN(c2ccc(F)cc2)CC1 | -26.1%
CCOC(=O)c1nnn(CC(=O)Nc2ccccc2OC)c1C(=O)OCC | -15.8%
CC1=CC(=O)C(C(C)C)=CC1=NC(=O)c1ccc(C)cc1 | -15.5%
Cc1nc2n(n1)CC(O)CS2 (stereo not drawn) | -16.3%
Cc1ccc(NC(=O)CN2C(=O)N/C(=C/c3ccccc3OCc3cccc(C(=O)O)c3)C2=O)cc1 | -18.7%
CCc1nnc(NS(=O)(=O)c2ccc(NC(=S)NC(=O)/C=C/c3ccc(OC)cc3)cc2)s1 | -7.3%
O=C(O)c1ccc(Cl)cc1Nc1nc2cc(Cl)ccc2o1 | -1.7%
Oc1c(Cl)cc(CN2CCCCC2)c2cccnc12 | -12.8%
Oc1c(Cl)cc(Cl)cc1/C=N/c1ncn[nH]1 | 23.9% (active)

SMILES | activity change, less the hit threshold
Cc1ccc(C(=O)NNc2cc(N3CCCC3)nc(N3CCCC3)n2)cc1 | 16.1% (active)
O=C(CN1C(=O)COc2ccccc21)NCCCN1CCOCC1 | -8.4%
Cc1cccc(NC(=S)NC(=O)c2ccco2)c1C | 54.7% (active)
Cc1cccc(NC(=S)NC(=O)c2ccc(Br)o2)c1C | 12.7% (active)
C/C(=N/NC(=S)Nc1cccc(C)c1)c1cccc([N+](=O)[O-])c1 | -13.2%
O=C1C2CC=CCC2C(=O)N1c1ccc(Cc2ccncc2)cc1 (stereo not drawn) | -5.4%
CCCOc1ccc(-c2c(C(=O)N/N=C/c3ccccc3OCC)nnn2-c2nonc2N)cc1 | -19.7%
O=C(CN1CCN(Cc2ccccc2)CC1)NCc1ccccc1Cl | -10.1%
COc1ccccc1NC(=O)C(=O)NNC(=O)c1ccco1 | 24.1% (active)
COc1ccc(N(CC(=O)N2CCN(Cc3ccccc3)CC2)S(C)(=O)=O)cc1 | -25.7%
COc1cccc2sc(Nc3nc(-c4ccccn4)cs3)nc12 | 20.3% (active)
O=C(O)c1cccc(C(=O)Nc2cccc(NC(=O)C3CCCO3)c2)c1 (stereo not drawn) | -21.4%
Cn1c(NNC(=O)C(c2ccccc2)c2ccccc2)cc(=O)n(C)c1=O | -1.8%
CCOC(=O)c1sc(NC(=S)NC(=O)c2ccc(OC)cc2)nc1C | -10.9%
CC1CCN(C(=S)NC(=O)c2ccc(C(C)(C)C)cc2)CC1 | 10.7% (active)
O=C(CSc1nc(N2CCCCC2)nc(N2CCCCC2)n1)c1ccccc1 | 31.5% (active)
COc1ccc(C)cc1S(=O)(=O)NC1CCCCC1 | -6.4%
C/C(=N\N1CCN(C2c3ccccc3-c3ccccc32)CC1)c1ccncc1 | -19.2%
Cc1cc(C)c(-c2cc(NC(=O)COC(=O)c3ccc(NC(=O)CC#N)cc3)n(-c3ccccc3)n2)cc1C | -22.1%
Cc1ccc(S(=O)(=O)Nc2c(C)[nH]c(=O)[nH]c2=O)cc1C | -17.9%
O=C(Nc1ccc(N2CCN(C(=O)c3ccc(Cl)cc3)CC2)cc1)c1ccc([N+](=O)[O-])o1 | -6.1%
CC(C)N1CC(C(=O)Nc2ccc(Cl)c(Cl)c2)CC1=O (stereo not drawn) | -15.3%
O=C(N/N=C/c1ccccn1)c1sc2ccccc2c1Cl | 27.4% (active)
